Several values for one entry are separate records, joined by “and”; a condition that tells them apart may be missing. Equal values may be shown once. Records with an inconclusive call do not appear. Activity calls are given as the source filed them. Unless noted, calls come from the whole dose curve.

Test [1] addresses Bile acid receptor (Homo sapiens) (UniProt Q96RI1). Description: qHTS assay for small molecule agonists of farnesoid X receptor signaling (AID 588527).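 Note: series mostly up to about 77 µM; 0% = vehicle basal and 100% = reference agonist.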 The note with it: HEK293T FXR-UAS-bla, beta-lactamase ratio, 16 h; activation: stronger effect = higher value. A digest of the protocol: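 Read-out: beta-lactamase reporter fluorescence with CCF4 substrate in GeneBLAzer FXR-UAS-bla HEK293T cells, after 16 h compound exposure at 37 C. Response scaled between DMSO basal (0%) and chenodeoxycholic acid at 100 uM (100%).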
Background: qHTS replaces the single test concentration by a dilution series.

Test [2] concerns the target Peroxisome proliferator-activated receptor delta (Homo sapiens) (UniProt Q03181). Description: qHTS assay for small molecule agonists of peroxisome proliferator-activated receptor delta signaling (AID 588534).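 Note: 0% = DMSO basal wells and 100% = positive control agonist at 10 µM.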 Summed up: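 Fluorescence from CCF4 substrate cleavage by beta-lactamase reporter, read 2 hrs at RT, measured agonist activity. Compounds were tested with 18 hrs exposure at 37 C. Concentration-response data fitted to Hill equation.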

The target in test [3] is Cytochrome P450 3A4 (Homo sapiens) (UniProt P08684). Description: qHTS Assay for Activators of Cytochrome P450 3A4 (AID 885; active = well fitted curve in the direction sought with a large enough effect; an effect the other way counts as inactive or inconclusive; note: nearly all actives have a fitted effect of over 65% in size). A digest of the protocol:
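Steps: enzyme/substrate mix dispensed; compound added, 10 min RT; NADPH regeneration solution added, 60 min RT; luciferin detection buffer stops reaction; 20 min later luminescence measured.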

Test [4] in a line: qHTS assay for small molecule agonists of the antioxidant response element (ARE) signaling pathway (AID 651741; active = well fitted activation curve with a large enough effect in the signal ratio; the % refers to the signal ratio; note: % of control where 0% means no effect). Summed up:
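Quantitative HTS in HepG2 cells stably expressing an ARE-beta-lactamase reporter; 16 h compound exposure at 37 C, followed by 2 h room-temperature incubation with LiveBLAzer B/G FRET substrate and fluorescence measurement.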

The target of test [5] is Glucocorticoid receptor (Homo sapiens) (UniProt P04150). Description: qHTS assay for small molecule agonists of glucocorticoid receptor signaling (AID 588532; active = well fitted curve in the direction sought with a large enough effect in the signal ratio, with a control signal flat; the % refers to the signal ratio;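 note: 100% = dexamethasone at 0.1 µM and 0% = DMSO only wells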). The settings on record: HeLa MMTV-bla, beta-lactamase ratio, agonist, 18 h; activation: stronger effect = higher value, percent of dexamethasone control, DMSO zero. A digest of the protocol:
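Agonist-mode qHTS: GRE-driven beta-lactamase in HeLa cells exposed 18 h to titrated compounds (up to 92 uM), then CCF4 ratio read after 2 h at RT; Hill-fitted EC50, efficacy relative to 0.1 uM dexamethasone.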

Test [6] has the same target. Nature of the test: qHTS assay for small molecule antagonists of glucocorticoid receptor signaling (AID 588533; active = well fitted inhibition curve with a large enough effect in the signal ratio, with a control signal flat, not every such curve was filed as active; the % refers to the signal ratio;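 note: cells stimulated with 2 nM dexamethasone as agonist; % is set by controls: 0 for no effect and ±100 for the full control effect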). Summed up: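 Antagonist-mode qHTS: compound titrations added to GRE-bla HeLa cells, then dexamethasone 2 nM final; 18 h, 37 C. CCF4 FRET fluorescence normalized to dexamethasone and DMSO; IC50 from Hill fit.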
A short description of test [7]: qHTS assay for small molecule antagonists of peroxisome proliferator-activated receptor delta signaling (AID 588535; active = well fitted inhibition curve with a large enough effect in the signal ratio, with a control signal flat, not every such curve was filed as active; the % refers to the signal ratio;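 for max response: cells co-treated with a PPAR-delta agonist as stimulator during compound exposure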). The settings on record: HEK293T PPARd-UAS-bla, beta-lactamase FRET ratio, 18 h; 460 nm channel. Summed up: (§1)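 HEK293T PPAR-delta-UAS-bla cells, 4000/well, 2% charcoal/dextran FBS; 5 h 37 C; cpd titration; 18 h 37 C; CCF4 2 h RT; FI 460/530 nm; Hill fit → IC50, efficacy.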

Test [8] deals with Peroxisome proliferator-activated receptor delta (Homo sapiens) (UniProt Q03181). The description is as above. Summed up: as §1
The target of test [9] is Peroxisome proliferator-activated receptor gamma (Homo sapiens) (UniProt P37231). Nature of the test: qHTS assay for small molecule agonists of peroxisome proliferator-activated receptor gamma signaling (AID 588536; active = well fitted curve in the direction sought with a large enough effect in the signal ratio, with a control signal flat, not every such curve was filed as active; the % refers to the signal ratio;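 note: 0% = DMSO basal wells and 100% = rosiglitazone at 2 µM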). A digest of the protocol:
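Test agents, titrated, stimulated HEK293 UAS-bla cells overnight (16 h, 37 C). Substrate CCF4 was then added for two hours at room temperature before fluorescence reading.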

Test [10] concerns the target Thyroid hormone receptor beta (Homo sapiens) (UniProt P10828). Description: qHTS assay for small molecule agonists of thyroid hormone receptor beta signaling (AID 588545).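 Note: 0% = DMSO only and 100% = 10 nM T3.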 Summed up: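 Stimulation of a TR-driven beta-lactamase reporter was quantified in GripTite HEK 293 cells. Compound series ran for 18 hrs; curves were normalized to T3 and DMSO controls and fitted to yield EC50.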

The target is the same in test [11]. Description: qHTS assay for small molecule antagonists of thyroid hormone receptor beta signaling (AID 588547; active = well fitted inhibition curve with a large enough effect in the signal ratio, with a control signal flat, not every such curve was filed as active; the % refers to the signal ratio;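 note: cells stimulated with 0.4 nM T3 agonist during compound exposure; series mostly up to about 77 µM; % is set by controls: 0 for no effect and ±100 for the full control effect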). The settings on record: TR-UAS-bla HEK293, beta-lactamase ratio, antagonist mode, 18 h. Summed up:
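Inhibition of T3-driven (0.4nM final) beta-lactamase reporter activity was measured over 0.59 nM to 92 uM compound after 18 h at 37 C. The cells were GripTite HEK293 TR-UAS-bla in charcoal/dextran-stripped serum, with CCF4 ratio read-out and IC50 from Hill fits.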

Test [12] can be described thus: qHTS assay for small molecule activators of the nuclear factor-kappa B (NF-kB) signaling pathway (AID 651749; active = well fitted activation curve with a large enough effect in the signal ratio; the % refers to the signal ratio; note: series mostly up to about 77 µM; % of control where 0% means no effect). The settings on record: NF-kB-bla ME-180 cells, beta-lactamase FRET ratio, 16 h; activation: stronger effect = higher value. Summed up: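 Readout: beta-lactamase reporter driven by an NF-kB response element, detected fluorescently as loss of FRET. Cells were the ME-180 line, treated 16 hr at 37C with pin-transferred compound.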

The nature of test [13]: qHTS assay for environmental chemicals that activate the Aryl hydrocarbon Receptor (AhR) signaling pathway (AID 651777; active = well fitted curve in the direction sought with a large enough effect; an effect the other way counts as inactive or inconclusive; note: % of control where 0% means no effect; nearly all actives have a fitted effect of over 15% in size). The note with it: 1A2-DRE human hepatoma cells, luciferase, 24 h; activation: stronger effect = higher value. A digest of the protocol:
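Stable CYP1A2 promoter/DRE-luciferase human hepatoma line treated 24 hr; One-Glo luminescence, 30 min RT.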

The target in test [14] is Peroxisome proliferator-activated receptor alpha (Homo sapiens) (UniProt Q07869). Nature of the test: qHTS assay for small molecule agonists of the peroxisome proliferator-activated receptor alpha (PPARalpha) signaling pathway (AID 651778; active = well fitted curve in the direction sought with a large enough effect; an effect the other way counts as inactive or inconclusive; note: potency is the fitted concentration of half-maximal effect). The settings on record: PathHunter PPARalpha complementation, chemiluminescence, 6 h; max response: stronger effect = higher value. A digest of the protocol:
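Chemiluminescence from complemented enzyme reported PPARalpha activation in cells after 6 hr of compound treatment at 37 C. The detection reagent was incubated for 60 min at room temperature, and compounds were scored as agonists.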

Test [15] can be described thus: qHTS assay for small molecule agonists of the antioxidant response element (ARE) signaling pathway measured by Nrf2-dependant transcriptional activity (AID 720636; active = well fitted curve in the direction sought with a large enough effect in the repeat runs; an effect the other way counts as inactive or inconclusive;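 note: HepG2 cells with an ARE-driven luciferase reporter; % of control where 0% means no effect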). A digest of the protocol:
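Reporter gene assay, HepG2 ARE-luc: 16 hr compound, 37 C, 5% CO2; read-out luciferase luminescence.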

Test [16] is described as follows: qHTS assay for small molecule agonists of the antioxidant response element (ARE) signaling pathway measured by Nrf2-dependant transcriptional activity - cell viability counter screen (AID 720653; active = well fitted curve in the direction sought with a large enough effect in the repeat runs; an effect the other way counts as inactive or inconclusive; note: % is set by controls: 0 for no effect and ±100 for the full control effect). The settings on record: ARE-bla HepG2 viability, CellTiter-Glo ATP luminescence, 16 h; max response: stronger effect = lower value. A digest of the protocol:
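Cytotoxicity counter screen: intracellular ATP quantified by CellTiter-Glo luminescence in the same ARE-bla HepG2 plates, after 16 h compound exposure and a 2 h beta-lactamase substrate step.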

The nature of test [17]: qHTS assay for cell viability of HEK293 cells (AID 743288; active = well fitted curve in the direction sought with a large enough effect; an effect the other way counts as inactive or inconclusive; note: % is set by controls: 0 for no effect and ±100 for the full control effect; nearly all actives have a fitted effect of over 50% in size). The settings on record: ATP luminescence (CellTiter-Glo), 18 h; max response: stronger effect = lower value. A digest of the protocol:
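Luminescent ATP quantitation served as the viability read-out. Cells (parental HEK293, 2,000/well) received compounds after at least 5 h at 37 C and were exposed for 18 h before a 30 min room-temperature reagent step.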

Test [18] can be described thus: qHTS assay for cell viability of the p53RE-bla HCT-116 cell line (AID 743292; active = well fitted curve in the direction sought with a large enough effect; an effect the other way counts as inactive or inconclusive; note: % is set by controls: 0 for no effect and ±100 for the full control effect; nearly all actives have a fitted effect of over 55% in size). A digest of the protocol:
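Readout: CellTiter-Glo luminescence after 30 min RT. Treatment: compounds in DMSO, 16 h, 37 C. Cells: CellSensor p53RE-bla HCT-116, 4,000/well, preincubated 5 h.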

The target of test [19] is Nuclear receptor subfamily 1 group I member 2 (Rattus norvegicus) (UniProt Q9R1A7). Description: qHTS assay for small molecule activators of the rat pregnane X receptor (rPXR) signaling pathway (AID 651751; call rule not given here; note: 0% is about no effect). The settings on record: rPXR reporter cells, luciferase (One-Glo), 24 h.
Nuclear receptor subfamily 1 group I member 2 (Rattus norvegicus), sequence (Q9R1A7 whole entry, looked up): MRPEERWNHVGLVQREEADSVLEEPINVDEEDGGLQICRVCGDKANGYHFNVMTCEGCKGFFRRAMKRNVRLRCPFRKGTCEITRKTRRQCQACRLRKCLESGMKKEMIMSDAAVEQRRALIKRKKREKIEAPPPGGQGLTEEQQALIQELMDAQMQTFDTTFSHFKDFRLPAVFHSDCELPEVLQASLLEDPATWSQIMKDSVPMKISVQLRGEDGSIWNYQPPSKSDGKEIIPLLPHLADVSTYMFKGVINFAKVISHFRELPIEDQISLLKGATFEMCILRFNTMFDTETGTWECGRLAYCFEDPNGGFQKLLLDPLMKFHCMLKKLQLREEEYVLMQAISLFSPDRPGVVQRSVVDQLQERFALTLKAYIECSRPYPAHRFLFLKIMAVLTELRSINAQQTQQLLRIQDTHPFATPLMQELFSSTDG

Peroxisome proliferator-activated receptor delta (Homo sapiens), sequence (Q03181 whole entry, looked up): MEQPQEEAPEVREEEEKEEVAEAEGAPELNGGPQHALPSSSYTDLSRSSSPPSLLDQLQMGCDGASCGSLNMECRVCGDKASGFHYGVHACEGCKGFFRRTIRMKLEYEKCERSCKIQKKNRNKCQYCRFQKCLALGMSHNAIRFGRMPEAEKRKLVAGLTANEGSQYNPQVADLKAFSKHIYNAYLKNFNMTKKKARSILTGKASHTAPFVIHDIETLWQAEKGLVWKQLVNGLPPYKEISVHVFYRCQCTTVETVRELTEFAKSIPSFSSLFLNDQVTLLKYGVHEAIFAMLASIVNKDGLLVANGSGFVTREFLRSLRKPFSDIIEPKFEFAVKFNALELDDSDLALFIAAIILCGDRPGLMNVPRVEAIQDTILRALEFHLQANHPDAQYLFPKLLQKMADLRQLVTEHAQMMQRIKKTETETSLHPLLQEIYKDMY
Bile acid receptor (Homo sapiens), sequence (Q96RI1 whole entry, looked up): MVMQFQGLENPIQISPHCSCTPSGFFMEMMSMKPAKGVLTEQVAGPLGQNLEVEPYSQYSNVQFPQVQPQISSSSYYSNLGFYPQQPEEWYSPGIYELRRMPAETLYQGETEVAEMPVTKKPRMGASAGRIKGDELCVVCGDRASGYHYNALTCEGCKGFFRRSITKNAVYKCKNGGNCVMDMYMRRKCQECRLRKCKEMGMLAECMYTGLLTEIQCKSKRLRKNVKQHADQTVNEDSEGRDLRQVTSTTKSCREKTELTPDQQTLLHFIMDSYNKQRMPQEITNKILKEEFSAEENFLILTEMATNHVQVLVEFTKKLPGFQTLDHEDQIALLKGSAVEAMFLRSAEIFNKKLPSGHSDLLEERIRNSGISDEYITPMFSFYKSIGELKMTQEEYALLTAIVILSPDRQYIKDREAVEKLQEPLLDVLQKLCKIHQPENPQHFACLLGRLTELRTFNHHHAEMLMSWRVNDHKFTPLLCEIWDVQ
Thyroid hormone receptor beta (Homo sapiens), sequence (P10828 whole entry, looked up): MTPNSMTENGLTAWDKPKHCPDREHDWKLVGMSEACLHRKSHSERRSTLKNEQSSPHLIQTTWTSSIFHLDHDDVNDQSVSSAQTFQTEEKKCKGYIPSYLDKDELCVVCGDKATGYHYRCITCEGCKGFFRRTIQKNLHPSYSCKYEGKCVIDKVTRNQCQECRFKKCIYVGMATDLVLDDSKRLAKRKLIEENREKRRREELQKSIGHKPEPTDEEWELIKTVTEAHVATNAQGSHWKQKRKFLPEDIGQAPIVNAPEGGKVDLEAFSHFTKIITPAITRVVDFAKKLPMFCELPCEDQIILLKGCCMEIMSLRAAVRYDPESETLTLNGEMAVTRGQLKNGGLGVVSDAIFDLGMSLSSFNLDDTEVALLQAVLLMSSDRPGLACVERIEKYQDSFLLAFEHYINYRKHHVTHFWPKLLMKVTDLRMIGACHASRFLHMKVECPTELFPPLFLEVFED
Glucocorticoid receptor (Homo sapiens), sequence (P04150 whole entry, looked up): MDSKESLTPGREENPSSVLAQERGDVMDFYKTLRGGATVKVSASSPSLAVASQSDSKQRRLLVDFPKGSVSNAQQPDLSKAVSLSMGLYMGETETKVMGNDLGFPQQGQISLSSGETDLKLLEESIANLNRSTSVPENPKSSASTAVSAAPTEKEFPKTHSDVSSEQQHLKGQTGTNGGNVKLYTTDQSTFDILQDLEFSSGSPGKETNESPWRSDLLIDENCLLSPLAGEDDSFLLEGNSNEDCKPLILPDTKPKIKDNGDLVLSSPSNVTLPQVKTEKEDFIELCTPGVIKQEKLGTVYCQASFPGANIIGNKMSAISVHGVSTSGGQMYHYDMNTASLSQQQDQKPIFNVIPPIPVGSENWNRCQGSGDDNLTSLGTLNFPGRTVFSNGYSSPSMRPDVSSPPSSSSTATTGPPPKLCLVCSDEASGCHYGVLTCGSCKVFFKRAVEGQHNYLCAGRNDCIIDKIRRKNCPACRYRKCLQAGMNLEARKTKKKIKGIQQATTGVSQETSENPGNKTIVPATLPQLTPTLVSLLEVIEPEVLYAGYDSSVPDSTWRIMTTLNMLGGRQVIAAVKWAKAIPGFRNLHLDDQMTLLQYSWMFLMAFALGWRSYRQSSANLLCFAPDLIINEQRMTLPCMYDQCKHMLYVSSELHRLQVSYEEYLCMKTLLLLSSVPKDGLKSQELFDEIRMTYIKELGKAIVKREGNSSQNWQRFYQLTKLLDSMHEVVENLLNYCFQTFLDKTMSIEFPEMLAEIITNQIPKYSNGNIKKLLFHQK
Cytochrome P450 3A4 (Homo sapiens), sequence (P08684 whole entry, looked up): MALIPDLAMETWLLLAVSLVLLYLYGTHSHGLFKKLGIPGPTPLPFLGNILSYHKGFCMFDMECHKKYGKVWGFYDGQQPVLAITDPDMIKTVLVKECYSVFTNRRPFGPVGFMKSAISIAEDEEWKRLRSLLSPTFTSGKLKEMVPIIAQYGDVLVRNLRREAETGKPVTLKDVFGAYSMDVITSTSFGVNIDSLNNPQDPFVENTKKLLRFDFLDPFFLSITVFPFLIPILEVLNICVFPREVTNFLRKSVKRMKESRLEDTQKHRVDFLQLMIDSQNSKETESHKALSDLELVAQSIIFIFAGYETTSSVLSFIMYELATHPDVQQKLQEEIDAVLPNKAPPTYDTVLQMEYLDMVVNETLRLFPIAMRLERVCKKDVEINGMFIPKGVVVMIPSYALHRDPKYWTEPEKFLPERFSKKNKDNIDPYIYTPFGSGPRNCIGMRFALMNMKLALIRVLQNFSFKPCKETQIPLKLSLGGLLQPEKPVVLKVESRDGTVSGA
Peroxisome proliferator-activated receptor alpha (Homo sapiens), sequence (Q07869 whole entry, looked up): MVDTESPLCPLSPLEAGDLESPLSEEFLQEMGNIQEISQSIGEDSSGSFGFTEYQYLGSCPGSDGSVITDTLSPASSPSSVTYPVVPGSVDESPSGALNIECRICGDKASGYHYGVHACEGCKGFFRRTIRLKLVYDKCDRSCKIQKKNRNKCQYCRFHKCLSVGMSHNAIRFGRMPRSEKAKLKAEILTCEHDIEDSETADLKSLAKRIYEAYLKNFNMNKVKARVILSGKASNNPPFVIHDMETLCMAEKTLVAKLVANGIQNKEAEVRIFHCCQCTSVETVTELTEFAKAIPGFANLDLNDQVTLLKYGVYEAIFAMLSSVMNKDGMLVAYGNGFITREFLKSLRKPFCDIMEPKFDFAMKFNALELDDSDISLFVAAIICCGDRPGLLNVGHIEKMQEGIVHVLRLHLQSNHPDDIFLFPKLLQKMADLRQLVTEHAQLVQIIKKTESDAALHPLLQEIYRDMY
Peroxisome proliferator-activated receptor gamma (Homo sapiens), sequence (P37231 whole entry, looked up): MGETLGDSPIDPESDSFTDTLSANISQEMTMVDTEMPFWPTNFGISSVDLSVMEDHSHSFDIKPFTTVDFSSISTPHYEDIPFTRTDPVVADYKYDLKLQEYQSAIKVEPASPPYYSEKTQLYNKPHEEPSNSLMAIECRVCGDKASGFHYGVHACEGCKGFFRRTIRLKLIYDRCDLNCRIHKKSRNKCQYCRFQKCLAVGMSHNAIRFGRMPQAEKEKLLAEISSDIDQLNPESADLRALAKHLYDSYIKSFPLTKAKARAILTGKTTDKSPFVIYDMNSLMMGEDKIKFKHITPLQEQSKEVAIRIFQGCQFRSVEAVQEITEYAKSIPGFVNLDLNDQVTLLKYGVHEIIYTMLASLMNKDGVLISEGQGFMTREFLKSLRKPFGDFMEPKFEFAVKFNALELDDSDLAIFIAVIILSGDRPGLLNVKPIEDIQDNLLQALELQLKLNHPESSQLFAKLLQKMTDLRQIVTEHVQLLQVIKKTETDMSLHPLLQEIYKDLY

Take `C/C=C1\CC2C=CC1C2` (configuration not stated): in [1], the activation was 0.0193% (inactive). Also, the compound was classed as inactive in test [2].
Take `CC(=O)Nc1cccc(N)c1`: the activation in test [1] was -3.44% (inactive). Also, the result in [2] was inactive.
Take `CCC(=O)/C=C/C1C(C)=CCCC1(C)C` (configuration not stated): in test [1], the activation is -0.845% (inactive). In addition, the compound was called inactive in [2].
For `Cc1ccc(C)c(O)c1`, the activation in test [1] is 2.07% (inactive). For the same compound, the compound was classed as inactive in [2].
For `Cc1c(C(=O)O)c(O)cc2c1C(=O)c1c(O)c([C@H]3O[C@H](CO)[C@@H](O)[C@H](O)[C@H]3O)c(O)c(O)c1C2=O` the same measures were -1.49% (inactive) and “inactive”.
Turning to `COc1cc(Cl)c(OC)cc1N`, in test [1], the activation was -0.889% (inactive). The compound was called inactive in test [2].
For `CCc1ccc(C(c2ccc(CC)cc2)C(Cl)Cl)cc1` the same measures were 3.04% (inactive) and “inactive”.
`CN(CCO)CC(O)Cn1cnc2c1c(=O)n(C)c(=O)n2C` (configuration not stated) (tested in a mixture with another compound): the activation in test [1] is 1.67% (inactive). In addition, in test [2], the result was inactive.
The corresponding values for `CCCCCCCCCc1ccccc1` are 2.7% (inactive) and “inactive”.
With `CC(C)(C)c1cccc(C(C)(C)C)c1O`, in test [1], the activation was -3.57% (inactive). In addition, in test [2], the call was inactive.
With `C1OCOCO1`, in [1], the activation was -0.63% (inactive). Besides, the result in [2] was inactive.
In the case of `OB(O)O`, the activation in [1] was 1.87% (inactive) and 2.1% (inactive). Further, in [2], the outcome was inactive.
For the compound `C=C(C)C(=O)OC`, the activation in test [1] was -1.27% (inactive). The call in test [2] was inactive.
For the compound `CCCC(Cl)CCCC(Cl)CCC(Cl)CCC(Cl)CCC(Cl)CCCC(Cl)CCC` (configuration not stated), the activation in test [1] was 1.98% (inactive). Besides, the outcome in [2] was inactive.
Consider `CN(C)c1ccc(Cc2ccc(N(C)C)cc2)cc1`, for which the Potency entry in test [3] and in [4] was “inactive” throughout. The activation in [1] was -1.47% (inactive). For the same compound, the compound was classed as inactive in test [2].
As for `CCOC(=O)C(C)OC(=O)c1cc(Oc2ccc(C(F)(F)F)cc2Cl)ccc1[N+](=O)[O-]` (configuration not stated), the activation in test [5] was 2.93% (inactive); in test [12] it was 0.301% (inactive); in test [13] it was 4.56% (inactive). Besides, the Potency result in [6], in [8], in test [9], in test [10], in [15] and in test [18] was “inactive” in each case. Besides, the max response in test [7] was 34.5%; in test [16], -9.47% (inactive); in test [17] it was -22.9% (inactive); in [19], 4.28% (inactive). Besides, the activity change % (negative = inhibition) in test [11] was 11.5% (inactive). The Potency in [14] was 35.5 µM (active).

The values above are taken from PubChem BioAssay (NCATS).
